Screening data deposited in PubChem by several laboratories.
Rin1-Abl PPI inh – inhibitors of human Rin1-Abl protein interaction. P00519+Q13671. TR-FRET Rin1/Abl binding, biochemical. inhibition, % at 7.35 µM. actives 0.4% (n = 360,000). AID 588664; in the data active = inhibition above about 5%, passing the limit was not always enough
Target sequence (P00519 whole entry, looked up): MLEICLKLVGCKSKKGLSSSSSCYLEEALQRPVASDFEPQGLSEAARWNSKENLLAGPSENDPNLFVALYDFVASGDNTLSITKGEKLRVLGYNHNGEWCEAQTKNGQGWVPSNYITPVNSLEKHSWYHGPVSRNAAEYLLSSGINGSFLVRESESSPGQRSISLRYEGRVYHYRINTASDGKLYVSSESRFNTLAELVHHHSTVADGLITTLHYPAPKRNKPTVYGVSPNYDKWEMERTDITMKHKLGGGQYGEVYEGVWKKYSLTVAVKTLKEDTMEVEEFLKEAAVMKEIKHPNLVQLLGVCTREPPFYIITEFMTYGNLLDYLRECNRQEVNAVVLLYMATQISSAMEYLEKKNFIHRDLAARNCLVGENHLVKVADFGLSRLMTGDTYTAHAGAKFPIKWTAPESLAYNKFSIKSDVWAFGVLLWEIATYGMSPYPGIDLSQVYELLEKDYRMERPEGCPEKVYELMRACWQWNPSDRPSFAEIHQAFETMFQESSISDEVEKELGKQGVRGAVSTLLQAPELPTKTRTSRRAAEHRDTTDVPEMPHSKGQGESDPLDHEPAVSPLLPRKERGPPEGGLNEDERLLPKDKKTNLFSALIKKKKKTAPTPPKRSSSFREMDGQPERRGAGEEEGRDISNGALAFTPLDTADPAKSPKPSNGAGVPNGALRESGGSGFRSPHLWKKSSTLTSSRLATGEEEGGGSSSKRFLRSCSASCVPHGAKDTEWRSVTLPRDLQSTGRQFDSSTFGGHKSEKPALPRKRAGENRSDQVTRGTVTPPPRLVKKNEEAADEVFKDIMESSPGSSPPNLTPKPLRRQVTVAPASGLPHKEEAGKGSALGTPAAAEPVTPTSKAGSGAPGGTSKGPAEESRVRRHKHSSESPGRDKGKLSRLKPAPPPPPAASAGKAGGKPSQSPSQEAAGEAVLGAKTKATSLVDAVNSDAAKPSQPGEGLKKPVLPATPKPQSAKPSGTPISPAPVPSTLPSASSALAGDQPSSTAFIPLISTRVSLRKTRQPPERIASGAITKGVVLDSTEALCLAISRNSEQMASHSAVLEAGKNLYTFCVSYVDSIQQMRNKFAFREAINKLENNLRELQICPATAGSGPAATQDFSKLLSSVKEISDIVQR
Target sequence (Q13671 whole entry, looked up): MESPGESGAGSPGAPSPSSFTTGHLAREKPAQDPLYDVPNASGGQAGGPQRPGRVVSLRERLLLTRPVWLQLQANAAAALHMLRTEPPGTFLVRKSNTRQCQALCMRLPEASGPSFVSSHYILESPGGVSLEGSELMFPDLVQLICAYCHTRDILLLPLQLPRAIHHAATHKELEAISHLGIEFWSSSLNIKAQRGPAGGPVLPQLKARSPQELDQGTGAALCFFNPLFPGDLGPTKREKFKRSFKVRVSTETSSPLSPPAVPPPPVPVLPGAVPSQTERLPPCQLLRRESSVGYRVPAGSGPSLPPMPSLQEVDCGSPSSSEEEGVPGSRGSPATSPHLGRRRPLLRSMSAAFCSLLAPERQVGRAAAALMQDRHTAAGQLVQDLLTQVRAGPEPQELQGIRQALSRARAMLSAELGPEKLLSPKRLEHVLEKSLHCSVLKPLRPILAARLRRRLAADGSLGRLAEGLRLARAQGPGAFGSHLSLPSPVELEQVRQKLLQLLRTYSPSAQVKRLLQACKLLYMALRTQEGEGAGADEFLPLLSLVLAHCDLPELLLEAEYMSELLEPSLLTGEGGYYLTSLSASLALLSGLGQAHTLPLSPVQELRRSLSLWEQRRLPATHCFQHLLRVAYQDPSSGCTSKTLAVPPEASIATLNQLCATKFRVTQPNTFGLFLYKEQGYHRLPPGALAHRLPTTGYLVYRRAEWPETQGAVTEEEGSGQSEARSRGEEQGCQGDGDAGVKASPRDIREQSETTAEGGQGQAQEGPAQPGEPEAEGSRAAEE
ATG4B inhibitor – blocks human ATG4B protease cleavage of LC3 substrate. ATG4B cleavage of LC3-PLA2, NBD-HPC fluorescence, 1 h. Q9Y4P1. inhibition, % at 8.33 µM. actives 0.51% (n = 340,000). AID 504462; in the data active = inhibition above about 40%
Neddylation inh – cullin neddylation inhibition; P61081+Q13564; TR-FRET cullin neddylation, biochemical; inhibition, % at 25 µM; actives 0.58% (n = 360,000); AID 651699; in the data active = inhibition above about 36%
SUMO1 PPI mod – alters human SUMO1 binding to SIM partners. actives 0.33% (n = 360,000). AID 602429. SUMO1 binding to a labelled peptide, TR-FRET, 1 h. inhibition, % at 20 µM. P63165; in the data active = inhibition above about 37%
* hit, by the source's call; . = not tested or not shown. Only some compounds are listed: those with a hit (about 1.7% of all), similar ones and a draw of the others.

SMILES | Rin1-Abl PPI inh | ATG4B inhibitor | Neddylation inh | SUMO1 PPI mod
Cc1cccnc1C(c1ccc(F)cc1)N(C)C(=O)C1CCN(CCOc2ccc(Cl)cc2Cl)CC1 (centres undefined) | 0 | . | 9 | 7
O=C1C(=O)c2c(ccc3ccccc23)-c2ccccc21 | -1 | -17 | -52 | 61*
CC(=O)N(CC#CCN(C(C)=O)c1ccccc1)c1ccccc1 | 2 | . | 7 | -2
CC(C)[C@H]1CN=C2N(C[C@H](C)NC(=O)CCC3CCCCC3)[C@H](Cc3ccc(O)cc3)CN21 | 3 | -2 | -11 | 53*
CC(C)(C)c1ccc(C(=O)N2CCC2(C)C(=O)Nc2cnc3ccccc3c2)cc1 (centres undefined) | 3 | . | 5 | -2
O=C1c2cccc3c([N+](=O)[O-])ccc(c23)C(=O)N1c1nccs1 | -13 | 0 | 55* | -9
CCSc1cc(N2CCCC2)nc(-c2ccc(C)cc2)n1 | -1 | 0 | -3 | -2
Nc1c(C(=O)NCc2ccccc2)c2nc3ccccc3nc2n1CCCN1CCOCC1 | -6 | -30 | . | 43*
Cc1nnc(SCC2=C(C(=O)O)N3C(=O)C(NC(=O)COc4ccccc4)C3SC2)s1 (centres undefined) | 4 | -6 | 8 | 13
COC(=O)CCCCC1SCC2NC(=O)NC21O (centres undefined) | 87* | -8 | 2 | 1
COc1cc(NC(=O)CSCC(=O)Nc2cccc(C(F)(F)F)c2)c(Cl)cc1Cl | -1 | -7 | -8 | 44*
Nc1cc(OCc2ccccc2)ccc1OCc1ccccc1 | 1 | 1 | -2 | 1
CC1(C)Cc2c(cnn2-c2ccc(F)cc2)C(NC(=O)C2=CC(=O)CC(C)(C)O2)C1 (centres undefined) | -1 | . | 10 | -3
O=c1[nH]nc(SC2CCCCC2)c(=O)[nH]1 | 1 | 10 | -8 | -8
CCN(CC(=O)NCc1cccs1)C(=O)c1cccc(S(=O)(=O)N(CC)c2ccccc2)c1 | 5 | 8 | 4 | -2
O=C(COC(=O)c1ccc(NS(=O)(=O)c2cccs2)cc1)NCc1ccco1 | -4 | 12 | 7 | 40*
O=C(O)c1cscc1-c1cccc2ccccc12 | -2 | . | -32 | -6
CN(C)c1ccc(C(=O)NCc2ccc3c(c2)OCO3)cc1 | 1 | -5 | 0 | -3
COc1cccc(CCC(=O)N2CCC(n3nccc3NC(=O)CC(C)C)CC2)c1 | 2 | 1 | -8 | 102*
Cc1cc(NC(=O)COC(=O)c2nccnc2N)n(-c2ccccc2)n1 | -4 | -4 | 68* | -16
O=C(Nc1ccc(C2=NCCN2)cc1)c1ccc(C(=O)Nc2ccc(C3=NCCN3)cc2)c(Cl)c1 | 0 | 5 | 18 | 87*
CCCNC(=O)c1cc(C2CCCCN2C(=O)c2ccc(OC)cc2)on1 (centres undefined) | -1 | . | 0 | 1
COc1ccc(C(C#N)CC(=O)c2ccc3c(c2)OCO3)cc1OC (centres undefined) | -7 | . | 0 | -2
O=C(c1cc(COc2cccc3cnccc23)on1)N1CCCC(CCCO)C1 (centres undefined) | -2 | -2 | 45* | -19
O=C(CN1CCCC1)N1CCCc2c1c(=O)oc1ccc(OCc3ccccc3)cc21 | -2 | 1 | 50* | -13
SMILES | Rin1-Abl PPI inh | ATG4B inhibitor | Neddylation inh | SUMO1 PPI mod
CCOC(=O)C1CCN(C(=O)Nc2ccc3nc(-c4ccco4)c(-c4ccco4)nc3c2)CC1 | 5 | 3 | 21 | 106*
Cc1cc2cc(C)c(NCCNC(=O)c3cccs3)nc2cc1C | 1 | -4 | -435 | 50*
CCc1cc(=O)oc2c(C)c(OCC(=O)NCC3CCC(C(=O)O)CC3)ccc12 (centres undefined) | 0 | 2 | 31 | 7
Cc1ccc(Oc2ccc(S(=O)(=O)N3CCOCC3)cc2C(N)=O)c(-n2nc3ccccc3n2)c1 | -4 | -11 | 38* | -6
COc1ccc(-c2cc(C(=O)N3CCN(c4ncccn4)CC3)c3ccccc3n2)cc1OC | -6 | -2 | 51* | -10
O=C1c2cccc3c([N+](=O)[O-])ccc(c23)C(=O)N1c1ccc(Cl)cn1 | -2 | 1 | 50* | -21
C/C(=N\NC(=O)c1ccccc1F)c1cccc(NC(=O)c2ccccc2)c1 | -3 | -5 | 0 | 6
Cc1nc2scc(C)n2c(=O)c1S(=O)(=O)NCCc1ccc(Cl)cc1 | -1 | -6 | 4 | -5
COc1ccc(C(=O)/C=C/c2ccccc2)c(O)c1 | 1 | -24 | 0 | -2
CCOC(=O)c1c(-c2ccccc2)n(C)c2ccc(O)cc12 | -1 | -2 | 42* | -1
O=C(NNC(=O)c1ccccc1F)c1cccc(-n2cccc2)c1 | 3 | -5 | 0 | 53*
CCCCC(=O)Nc1nc(C)c(-c2csc(Nc3cc(Cl)ccc3OC)n2)s1 | -3 | -5 | 5 | 22
COc1ccc(NS(=O)(=O)c2cccc(C(=O)N/N=C/c3ccccc3OC)c2)cc1 | 3 | -14 | -2 | -5
C#CCOCCOCCOCCNc1nc(N2CCN(C(=O)CCCCCCCCCCNC(=O)Cn3cc(C[C@@H](C)O)nn3)CC2)nc(N2CCN(C(=O)CCCCCCCCCCNC(=O)[C@H](CCCN=C(N)N)n3cc(C[C@@H](C)CC)nn3)CC2)n1 | 13* | 31 | -15 | 106*
Cc1cccc(NC(=S)Nc2cccc(C)n2)n1 | -3 | 1 | 5 | 2
O=C(O)c1ccccc1-c1c2cc(I)c(=O)c(I)c-2oc2c(I)c(O)c(I)cc12 | 9 | -6 | 16 | 69*
CCC(=O)Nc1c(C#N)c2nc3ccccc3nc2n1C1CCCCC1 | -3 | -5 | -2 | 72*
CCc1nc(Nc2ccc3c(c2)OCO3)c2oc3ccccc3c2n1 | -1 | 18 | . | 7
C=C1CCCC2OC(CC3=CC4/C(C)=C/CC(C)CC(/C=C(\C)C(O)C5CC(O)C(O)C(CCC(O)/C=C/C(C)=C/CCC6=NCCC(C3)C64C)O5)OC(=O)CC3OC(C(O)C1)C(O)C3O)CC(O)C2O (centres undefined) | 1 | . | 1 | -3
CC1=NN(c2cccc(Cl)c2)C(=O)C1 | 32* | 26 | 2 | 20
C=C1CC[C@@H]2[C@](C)(CO)[C@H](O)CC[C@@]2(C)[C@@H]1C/C=C1/C(=O)OCC1O (some centres undefined) | 1 | -5 | 0 | 1
CN1CCN(c2nc(N3CCN(CCO)CC3)nc3ccccc23)CC1 | 1 | -6 | 45* | 2
Cc1sc2ncnc(SCC(=O)N3CCN(C(=O)c4ccco4)CC3)c2c1C | 2 | 4 | -23 | 3
COc1ccc(-c2cc(C(=O)N3CCCCC3)c3ccccc3n2)cc1OC | 1 | -5 | 54* | -5
O=C(/C=C/c1ccc(F)cc1)NC(=S)NNC(=O)c1cnccn1 | 2 | -1 | 65* | -3
Cc1cccc(NS(=O)(=O)c2ccc(C)c(C(=O)NCC(c3ccco3)N3CCCCC3)c2)c1 (centres undefined) | 2 | -4 | 7 | -5
Cc1cc(C)nc(NC(=O)c2cc(-c3ccc4c(c3)OCO4)nc3ccccc23)c1 | -5 | 6 | 53* | -4
O=C(O)c1ccccc1-c1nc(-c2ccccc2)c(-c2ccccc2)[nH]1 | 1 | 3 | . | 15
